The list is not random: actives were taken first. Their share in the collection is about 11%.
FLuc inh-1: inhibitors of firefly (Photinus pyralis) luciferase; purified P. pyralis luciferase, luminescence, biochemical; P08659; 76,000 tested, 2.5% active; AID 1347043; Potency, µM (top dose mostly 115 µM), usual class: inhibitors; further: nearly all actives have a fitted effect of over 65% in size
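Luminescence read by CCD imaging after purified firefly luciferase (10nM final) was added to substrate buffer holding 10uM D-luciferin and 10uM ATP, pH 7.5, pre-dosed with compound.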
3T3 cytotox: NIH 3T3 cell cytotoxicity; NIH 3T3 viability, CellTiter-Glo ATP luminescence, 48-72 h; Potency, µM (highest dose often 96.7 µM), usual class: inhibitors; 94,000 tested, 4.3% active; AID 1345082; further: nearly all actives have a fitted effect of over 55% in size
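Cytotoxicity was measured by CellTiter-Glo ATP luminescence after 48 or 72 h compound exposure at 37 °C. Mouse NIH 3T3 fibroblasts were seeded at 400 cells/well and dosed by 23 nL pin transfer.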
hNpr1 antagonist: blocks ANP-stimulated signaling of human Npr1 receptor. Potency, µM (highest dose often 46.3 µM), hits mostly inhibitors. HEK293 hNpr1 GloSensor cGMP, ANP-stimulated luminescence. 76,000 tested, 1.6% active. AID 1347048; calls by dose curve; further: nearly all actives have a fitted effect of over 60% in size
Target sequence (P16066 whole entry, looked up): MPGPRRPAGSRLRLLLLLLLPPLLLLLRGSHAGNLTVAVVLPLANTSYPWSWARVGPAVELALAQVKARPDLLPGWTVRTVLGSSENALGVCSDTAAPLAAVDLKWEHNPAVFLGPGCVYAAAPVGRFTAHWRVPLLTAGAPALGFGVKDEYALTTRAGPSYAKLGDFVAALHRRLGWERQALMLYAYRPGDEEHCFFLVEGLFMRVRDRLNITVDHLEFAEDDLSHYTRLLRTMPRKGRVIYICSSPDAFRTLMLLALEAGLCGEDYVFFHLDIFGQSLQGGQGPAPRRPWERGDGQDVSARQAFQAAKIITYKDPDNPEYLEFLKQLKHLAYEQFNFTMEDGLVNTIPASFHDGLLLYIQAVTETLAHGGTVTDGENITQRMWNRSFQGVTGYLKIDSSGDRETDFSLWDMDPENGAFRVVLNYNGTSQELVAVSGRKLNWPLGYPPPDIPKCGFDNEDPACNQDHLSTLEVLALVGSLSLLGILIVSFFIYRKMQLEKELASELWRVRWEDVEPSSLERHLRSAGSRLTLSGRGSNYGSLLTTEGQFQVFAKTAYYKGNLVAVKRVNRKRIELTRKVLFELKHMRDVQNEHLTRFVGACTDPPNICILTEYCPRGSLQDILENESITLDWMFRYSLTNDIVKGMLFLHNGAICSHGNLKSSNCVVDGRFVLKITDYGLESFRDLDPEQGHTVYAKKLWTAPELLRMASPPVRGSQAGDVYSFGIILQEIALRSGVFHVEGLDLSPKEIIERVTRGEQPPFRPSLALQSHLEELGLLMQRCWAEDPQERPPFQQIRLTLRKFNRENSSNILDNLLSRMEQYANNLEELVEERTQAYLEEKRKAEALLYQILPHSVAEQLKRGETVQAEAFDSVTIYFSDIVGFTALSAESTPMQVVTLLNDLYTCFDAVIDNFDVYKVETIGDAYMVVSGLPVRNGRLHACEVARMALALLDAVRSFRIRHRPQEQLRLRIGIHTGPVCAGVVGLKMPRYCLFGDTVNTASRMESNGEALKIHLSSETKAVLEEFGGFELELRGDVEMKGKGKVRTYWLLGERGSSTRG
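Compound pre-incubated 30 min at room temperature on GloSensor-loaded HEK293 cells stably carrying hNpr1 and the pGS-40F cGMP biosensor. Stimulation uses hNppA at 0.1 nM final; luminescence is taken at baseline and 20 min post-agonist.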
HEK cytotox: cytotoxic compounds in HEK 293 cells; HEK 293 viability, ATP luminescence (CellTiter-Glo), 48-72 h; Potency, µM (doses to about 115 µM), actives largely listed as inhibitors; 94,000 tested, 6.6% active; further: nearly all actives have a fitted effect of over 60% in size
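Viability of HEK 293 cells, plated at 250 cells/well, was judged by cellular ATP after compound treatment for 48 or 72 hr. Luminescence was imaged 10 min after CellTiter-Glo addition at room temperature.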
FLuc SDR -ATP: stabilizes firefly luciferase without ATP. Purified FLuc-C-HiBiT, Nano-Glo HiBiT luminescence, no ATP. AID 1963318. shares compounds with FLuc inh-1. 1,300 tested, 7.8% active. Potency, µM (titrated, usually from 32.7 µM), hits mostly activators; further: nearly all actives have a fitted effect of over 55% in size
FLuc SDR ATP: stabilizes firefly luciferase with ATP present | 1,300 tested, 8.7% active | shares compounds with FLuc inh-1 | purified FLuc-C-HiBiT + ATP, HiBiT complementation luminescence | Potency, µM (titrated, usually from 32.7 µM), most hits filed as activators | AID 1963319;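 further: signal reports ligand binding via conformational change of the enzyme rather than luciferase catalysis; nearly all actives have a fitted effect of over 55% in size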
FLuc inh-2: inhibitors of firefly luciferase enzymatic activity; AID 1963320; purified FLuc-C-HiBiT enzyme, luciferin luminescence; shares compounds with FLuc inh-1; 1,300 tested, 42% active; Potency, µM (series often up to 32.7 µM), hits mostly inhibitors; further: nearly all actives have a fitted effect of over 70% in size
Hits are given with their value; – = inactive; ? = inconclusive; · = not tested or not shown. Unless noted, the call rests on the fitted dose curve; in most records, active means well fitted curve in the direction sought with a large enough effect; inconclusive means small, poorly fitted or top-dose-only effect, or another doubt; inactive means no such curve, though single readings can be large; an effect the other way counts as inactive or inconclusive.

SMILES | FLuc inh-1 | 3T3 cytotox | hNpr1 antagonist | HEK cytotox | FLuc SDR -ATP | FLuc SDR ATP | FLuc inh-2
CC1=C[C@@H](CNC(=O)c2ccncc2)[C@H](C(C)C)C[C@H]1CC(=O)N1CCOCC1 | 12.6µM | – | ? | – | – | – | –
Cc1ncsc1CN1CC(N(CC(C)C)C2CCOCC2)C1 | – | – | – | – | · | · | ·
COc1ccccc1NC(=O)Nc1cccc(-c2ccc(N3CCOCC3)nn2)c1 | 1.4µM | ? | ? | ? | ? | ? | 3.1µM
COc1cccc(C(=O)NC2CCCN(CCn3nc4n(c3=O)CCCC4)C2)c1 (stereo not drawn) | · | – | · | – | · | · | ·
COc1ccc(-c2nc(C3CC3)nc3c2CN(C(=O)c2ccccc2)CC3)cc1 | · | ? | · | – | · | · | ·
CCN(CC)C(=O)N1CCOC(c2ccc3cc(OC)ccc3c2)C1 (stereo not drawn) | 1.58µM | ? | 11.2µM | ? | – | ? | 5.56µM
O=C(C1CCN([S+](=O)([O-])c2ccccc2)CC1)N1CCC(c2nc3ncccc3[nH]2)CC1 | · | – | · | – | · | · | ·
Cc1ccc(C(=O)N2CCc3nnc([C@@H]4C[C@@H](O)CN4C)n3CC2)cn1 | – | – | – | – | · | · | ·
CN(Cc1cccc(C(F)(F)F)c1)Cc1ccnn1C | · | – | · | – | · | · | ·
COc1cccc(CNC(=O)c2ccc3nnc(CC4CC4)n3c2)c1 | · | ? | · | – | · | · | ·
O=C(Nc1ccccc1C(F)(F)F)N1CCC(N(C(=O)C2CC2)C2CCOCC2)CC1 | · | – | · | – | · | · | ·
O=C(Nc1ccccc1Cl)C1CN(C2CCCCC2)C(=O)N1 (stereo not drawn) | · | – | · | – | · | · | ·
O=C(NCc1ccc(F)cc1F)c1noc(-c2ccc(F)cc2)n1 | – | – | – | – | · | · | ·
COCCCNC(=O)C1CCc2nnc(-c3cccc(C(F)(F)F)c3)n21 (stereo not drawn) | · | – | · | – | · | · | ·
Cn1nc(C(=O)NCc2cccnc2)c2c1CN(C(=O)C1CCCCC1)C2 | · | – | · | – | · | · | ·
CCOC(=O)N1CCc2c(sc(NCc3cccs3)c2C(=O)Nc2ccc(OC)cc2OC)C1 | · | · | · | · | – | ? | 3.1µM
O=C(NCc1cccc(F)c1)c1nc2c(o1)CCN(Cc1cccc(Cl)c1)CC2 | – | ? | ? | ? | · | · | ·
CCOc1ccc2nc(N(Cc3cccnc3)C(=O)c3cccs3)sc2c1 | · | · | · | · | – | – | –
CC1=C[C@@H](CNCCN2CCNC2=O)[C@H](C(C)C)C[C@H]1Cc1nnc(-c2cccnc2)o1 | – | – | – | – | · | · | ·
Cc1cc(-c2cc3c(cn2)CN(CC2CCOC2)CCN3)ccn1 (stereo not drawn) | ? | ? | – | – | · | · | ·
O=C(NCc1ccncc1)c1nc2c(o1)CCN(Cc1ccccc1F)CC2 | – | – | ? | ? | · | · | ·
CC(C)N1CCN(C(=O)c2csc(N3CCN(c4cccc(Cl)c4)CC3)n2)CC1 | – | ? | – | ? | · | · | ·
COc1ccc(-c2ncc3c(n2)OCCN(c2ccccc2)C3=O)cc1F | 0.708µM | ? | 15.8µM | – | ? | ? | 3.21µM
FC(F)(F)c1ccc2nc([C@H]3CCN(C4CCOCC4)C3)[nH]c2c1 | – | – | – | ? | · | · | ·
O=C1CCC2(C(=O)NCCc3ccccc3)CCCC=C2N1c1ccccc1 (stereo not drawn) | 3.16µM | – | – | ? | – | – | ?
SMILES | FLuc inh-1 | 3T3 cytotox | hNpr1 antagonist | HEK cytotox | FLuc SDR -ATP | FLuc SDR ATP | FLuc inh-2
COc1ccccc1-c1cccc(C(=O)N2CCC[C@H]2C(=O)NCC(F)(F)F)c1 | · | – | · | – | · | · | ·
O=C(c1ccc2cc[nH]c2c1)N1CCC(n2cc(-c3nc(-c4ccccc4)no3)nn2)CC1 | ? | ? | – | 39.8µM | · | · | ·
CNC(C)c1cccc(OC)c1 (stereo not drawn) | · | – | · | – | · | · | ·
O=C(Nc1cccc(-c2ccc(N3CCOCC3)nn2)c1)Nc1ccc2c(c1)CCC2 | 0.89µM | – | ? | ? | – | ? | 2.8µM
N#Cc1ccc(C(=O)N[C@H]2[C@H](O)[C@H](O)C[C@@H]2c2ccc(C(F)(F)F)nc2)cc1 | – | – | – | – | · | · | ·
CC(C)(CC(=O)O)CC(=O)N[C@H]1C[C@H]2C(=O)Nc3ccccc3C(=O)N2C1 | – | – | – | – | · | · | ·
CCOc1ccc(CC(=O)Nc2cccc(-c3nnc4n3CCCC4)c2)cc1 | – | ? | – | ? | · | · | ·
O=C(Cn1ccn2nc(-c3ccccc3)c(CO)c2c1=O)NCCC1=CCCCC1 | – | – | – | – | · | · | ·
COc1ccc(C2=NOC3(CCCN([S+](=O)([O-])c4cccc(OC)c4)C3)C2)cc1 (stereo not drawn) | · | – | · | ? | · | · | ·
COc1ccccc1-n1c(=O)c(C(=O)N2CCN(C(=O)c3ccc(C)cc3)CC2)nc2cccnc21 | · | – | · | – | · | · | ·
COc1ccccc1Nc1ccnc(N2CCC(NC(=O)N(C)C)CC2)n1 | · | – | · | ? | · | · | ·
COCCn1c(C)cnc1CC1CCN(C(=O)CC2CCCCC2)C1 (stereo not drawn) | · | – | · | – | · | · | ·
CO[C@H]1C(=O)N(C2CCN(C(=O)COc3ccccc3)CC2)[C@H]1c1ccncc1 | · | – | · | – | · | · | ·
Fc1cccc(-n2cc(CN3CC[C@H]4CC[C@@H](C3)N4)cn2)c1 | – | ? | – | – | · | · | ·
O=C(NCCN1CCOCC1)c1ccc2nc(-c3ccnc(Cl)c3)oc2c1 | · | – | · | – | · | · | ·
CN(Cc1cnn(C)c1)C(=O)c1csc2nc(-c3ccc(C(F)(F)F)cc3)cn12 | 4.47µM | ? | ? | ? | ? | ? | 4.42µM
Cc1ccc(NC(=O)CC2CCCN(c3cnn(C)c(=O)c3)C2)cc1F (stereo not drawn) | ? | ? | – | ? | · | · | ·
C=CCN(C)C(=O)[C@@H](C)C1CC[C@@]2(C)Cc3sc(NC(=O)CN(C)C)nc3[C@@H](C)[C@@H]2[C@H]1O (stereo partly drawn) | 13µM | – | – | – | – | – | –
Cc1noc(-c2cccs2)c1C(=O)NC(C)c1cccc2ccccc12 (stereo not drawn) | – | ? | – | ? | · | · | ·
Cc1noc(C)c1C(=O)N1CCC2(CC1)CC(c1cccc(C(F)(F)F)c1)=NO2 | · | – | · | – | · | · | ·
O=C(c1ccc2cc[nH]c2c1)N1CCCC(Cc2noc(-c3cnccn3)n2)C1 (stereo not drawn) | – | – | – | – | · | · | ·
COc1cccc(N2C(=O)NC(=NC3CCCCC3)C23CCN([S+](=O)([O-])c2cccc(OC)c2)CC3)c1 | · | – | · | – | · | · | ·
c1ccc(-c2cc3c(cn2)NCCN(CC2CC2)C3)cc1 | ? | ? | – | – | · | · | ·
Cn1ncc(N2CCC(C(=O)NCC3CCN(Cc4cccc(F)c4)CC3)C2)cc1=O (stereo not drawn) | – | – | – | – | · | · | ·
COc1ccc(C(=O)Nc2cccc(-c3nnc4n3CCCC4)c2)cc1F | ? | – | – | – | · | · | ·

From PubChem
